Results published in ChEMBL document CHEMBL3433997, “St. Jude Leishmania screening dataset” (2016).

Key:
Type in all cases: functional
[1] = molecular target: Solute carrier family 2, facilitated glucose transporter member 1 (Homo sapiens) (UniProt P11166); assay: ST_JUDE_LEISH: Cytotoxicity at 2uM final concentration against transgenic Leishmania Mexicana promastigotes LmGLUT1 that are glucose transport deficient and complemented with the human glucose transporter GLUT1. Activity is measured by DNA content using SYBR green in vitro
Sequence of Solute carrier family 2, facilitated glucose transporter member 1 (Homo sapiens) (P11166 whole entry): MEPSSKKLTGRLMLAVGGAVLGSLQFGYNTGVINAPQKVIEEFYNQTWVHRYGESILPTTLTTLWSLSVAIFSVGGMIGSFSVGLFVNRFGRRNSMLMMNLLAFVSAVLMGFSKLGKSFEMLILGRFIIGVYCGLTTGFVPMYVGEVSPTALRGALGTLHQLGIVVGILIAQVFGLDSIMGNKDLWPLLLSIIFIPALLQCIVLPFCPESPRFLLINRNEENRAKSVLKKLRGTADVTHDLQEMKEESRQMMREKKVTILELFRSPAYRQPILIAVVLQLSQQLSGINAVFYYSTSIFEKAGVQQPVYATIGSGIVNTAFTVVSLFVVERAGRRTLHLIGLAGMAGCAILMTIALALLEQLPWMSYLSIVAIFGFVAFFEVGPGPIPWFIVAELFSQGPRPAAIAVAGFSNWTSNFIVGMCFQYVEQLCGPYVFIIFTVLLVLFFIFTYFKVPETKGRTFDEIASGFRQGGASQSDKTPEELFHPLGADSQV

[2] = molecular target: Hexose transporter 1 (Plasmodium falciparum) (UniProt O97467); assay: ST_JUDE_LEISH: Cytotoxicity at 2uM final concentration against transgenic Leishmania Mexicana promastigotes LmPfHT that are glucose transport deficient and complemented with the Plasmodium falciparum hexose transporter. Activity is measured by DNA content using SYBR green in vitro
[3] = molecular target: Glucose transporter (Leishmania mexicana) (UniProt O61059); assay: ST_JUDE_LEISH: Cytotoxicity at 2uM final concentration against transgenic Leishmania Mexicana promastigotes LmGT2 that are glucose transport deficient and complemented with the L. Mexicana glucose transporter 2. Activity is measured by DNA content using SYBR green in vitro

SMILES | inhibition [1] [%] | inhibition [2] [%] | inhibition [3] [%]
ON=C1CCc2cc(-c3[nH]c(-c4cccc(OCCNCc5ccc(F)cc5)c4)nc3-c3ccncc3)ccc21 | 16.7 | 9.15 | 10.8
COCCCNC(=O)[C@H]1CNCCN1C(=O)c1ccccc1 | 1 | 0.97 | 3.67
CN(C)c1ccc(-c2csc(C(=O)NCC3CCN(CCC(C)(C)C)C3)c2)cc1 (centres undefined) | -0.84 | -0.06 | 0.06
COc1ccc(S(=O)(=O)NC2CCN(CCCOc3ccnc4cc(Cl)ccc34)C2)cc1OC (centres undefined) | 3.41 | 3.81 | 2.88
Cc1nc(-c2cccc3c(NC(=O)N4CCc5cc6nccc(N7CCN(C)CC7)c6cc54)cccc23)no1 | 1.15 | -2.64 | -0.68
O=C(/C=C/c1ccc(Cl)c(Cl)c1)NCCCCCN1CCC(c2c[nH]c3cc(O)ccc23)CC1 | 9.77 | 8.43 | 7.41
CCCCc1ccc(CCNCCCCCCNCCc2ccc(O)c(O)c2)cc1 | 0.01 | -0.03 | -1.2
Cc1ccc2c(Cl)c(C(=O)N3CCCc4ccccc43)sc2c1 | 5.28 | 3.86 | 3.16
Cc1ccc(CN2CCN(c3cc4c(cc3Cl)CCN4C(=O)Cc3ccc(Cl)c(NC(=O)Nc4cccc(C#N)c4)c3)CC2)cc1 | -1.29 | -1.46 | -0.62
CC(C)CCN(Cc1cncn1Cc1cccc(C(F)(F)F)c1)C(=O)c1ccccc1C#N | -3.54 | -0.35 | 0.86
O=C(Nc1ccc2ccccc2n1)c1ccccc1-c1ccccc1 | -0.59 | 2.19 | -0.78
COc1ccc2c(C)cc(NCCCN(C)C)nc2c1 | 0.02 | -0.64 | -1.1
NCC(=O)Nc1cccc(Nc2nccc(-c3c(-c4cccc(NC(=O)c5ccccc5)c4)nn4ccccc34)n2)c1 | 3.36 | 7.49 | 1.14
CN1CCC(NC(=O)c2cccc(Nc3cc(Nc4cccc(Br)c4)ncn3)c2)CC1 | 4.2 | 3.45 | 2.65
CCCNCc1ccc(-c2ccc(CN(CCOC)C(=O)c3cnc(C)cn3)cc2)nc1 | -0.38 | 0.25 | 0.24
CCNc1cc(C(=O)N[C@@H](Cc2ccccc2)[C@H](O)CNCC(C)C)cc(N2CCCC2=O)c1 | 2.24 | 1.42 | -1.69
Cc1[nH]c2ccccc2c1C(=O)C(C)Sc1nnc(-c2ccccc2F)o1 (centres undefined) | 2.5 | 1.95 | 3.81

SMILES | inhibition [1] [%] | inhibition [2] [%] | inhibition [3] [%]
CC(C)c1ccc(NC(=O)N[C@H]2CCN(CCCCCNC(=O)/C=C/c3ccc(Cl)c(Cl)c3)C2)cc1 | 2.04 | -3.46 | 2.9
CC(C)(CNCc1cccc(Oc2cccc(C(F)(F)F)c2)c1)c1nc(-c2ccnc(N)n2)c(-c2ccc(Cl)c(O)c2)[nH]1 | 6.03 | 6.79 | 7.44
Cc1cc(C)n(Cc2ccc(C(=O)NCC3CCCCC3)cc2)n1 | 4.03 | 2.07 | 2.61
CN(C)c1ccc(CN2CCC(NC(=O)c3ccc(-c4ccccc4Cl)s3)CC2)cc1 | 2.51 | 1.07 | 1.76
Nc1nc(N)c(-c2ccccc2)c(=O)[nH]1 | 4.51 | 3.54 | 1.16
Nc1ncc(-c2cccc(OCc3ccccc3)c2)cc1-c1nnc2ccc(Cl)nn12 | 1.7 | 1.29 | 2.15
CCc1ccccc1N=C1c2c(cccc2[N+](=O)[O-])C(=O)C1C(C)=O (centres undefined) | -1.62 | -1.21 | -2.14
CN1CCN(c2cc(-c3cccnc3)nc(-c3ccncc3)n2)CC1 | 5.56 | 5.65 | 3.57
CCCCCCCCCC(=O)NCC1CC(Br)=NO1 (centres undefined) | -2 | -0.61 | -1.46
Cc1cc(N)c2cc(NC(=O)c3cccc(C(=O)Nc4ccc5nc(C)cc(N)c5c4)c3)ccc2n1 | -0.38 | 2.01 | -2.06
Cc1ncc([N+](=O)[O-])n1CCOC(=O)NC(NCC1COc2ccccc2O1)C(Cl)(Cl)Cl (centres undefined) | 2.63 | 2.63 | 2.19
COc1ccc(NC(=O)C2c3ccccc3C(=O)N(CC(C)C)C2c2cccs2)cc1OC (centres undefined) | -0.36 | 0.34 | 0.28
CC1CCCN1Cc1ccc(-c2ccc3c(=O)cc(CCc4cccc(F)c4F)n(CC(=O)N(C)Cc4ccc(-c5ccc(C(F)(F)F)cc5)cc4)c3n2)cc1 (centres undefined) | -0.63 | -4.81 | 10.4
Cn1cnc(CCNC(=O)c2ccc(-c3ccc(-c4nc5cc(F)ccc5[nH]4)cc3)cc2)c1 | 5.05 | 5.92 | 4.84
CC(O)C1CCCCN1C(=O)c1cccc(-c2ccc(-c3nc4cc(C(F)(F)F)ccc4[nH]3)cc2)c1 (centres undefined) | 0.8 | 0.3 | 1
O=C(Nc1ccc(O)c(-c2nc3ccccc3[nH]2)c1)c1ccc([N+](=O)[O-])cc1 | -2.13 | -0.21 | 1.31
